Where “and” joins values, the source holds several entries; their conditions need not be identical. Equal values may be shown once. In all, about 5,500 compounds went through this assay and about 2,000 (36%) were called active. Inconclusive results (about 18%) are left out. Cut-off read from the data, not from the text of the source: active = normalized growth mostly below about 0.91 (no sharp cut-off); inconclusive = no clear call, values can overlap the other calls; inactive = mostly above about 0.92. Some of the results follow.
Test: chemical genetic growth profiling, strain panel (AID 1159580);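 note: tested at 20 µM; growth read once vehicle control cultures reached saturation at 30 °C; 1 = growth at the plate median or of vehicle wells; lower values mean less growth of the strain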
Details: S. cerevisiae deletion strains, growth OD
[1] = locus YAL040C, strain CLN3, stronger effect = lower value
[2] = locus YCL061C, strain MRC1 (second series), stronger effect = lower value
[3] = locus YDR363W, strain ESC2, stronger effect = lower value
[4] = locus YER002W, strain NOP16, stronger effect = lower value
[5] = locus YMR263W, strain SAP30, stronger effect = lower value
[6] = locus YMR307W, strain GAS1, stronger effect = lower value
[7] = locus YNL175C, strain NOP13, stronger effect = lower value
[8] = locus YNL197C, strain WHI3, stronger effect = lower value
[9] = locus YNL224C, strain SQS1, stronger effect = lower value
[10] = locus YOR083W, strain WHI5 (second series), stronger effect = lower value
[11] = locus YPL055C, strain LGE1, stronger effect = lower value

Measured: normalized growth

CN(CCOc1ccc(C[C@H](Nc2ccccc2C(=O)c2ccccc2)C(=O)O)cc1)c1ccccn1
inactive: locus YAL013W, strain DEP1, stronger effect = lower value 0.992 | [1] 1.09 | [2] 0.999 | [3] 0.994 | [4] 1 | locus YGR078C, strain PAC10, stronger effect = lower value 1.02 | [5] 1 | [6] 0.996 | [7] 1 | [8] 0.994 | [9] 0.992 | [10] 1.1 | [11] 1

CN(C)CCOC(C)(c1ccccc1)c1ccccn1 (configuration not stated)
inactive: locus YAL021C, strain ccr4, stronger effect = lower value 1.03 | locus YAL026C, strain drs2, stronger effect = lower value 1 | locus YAL030W, strain snc1, stronger effect = lower value 0.993 | [1] 0.998 | locus YBL061C, strain skt5, stronger effect = lower value 1 | locus YBR009C, strain hhf1, stronger effect = lower value 1 | locus YBR021W, strain FUR4, stronger effect = lower value 1.01 | locus YBR023C, strain chs3, stronger effect = lower value 1.01 | locus YBR171W, strain sec66, stronger effect = lower value 1 | locus YBR229C, strain ROT2, stronger effect = lower value 1.01 | locus YBR231C, strain swc5, stronger effect = lower value 1 | locus YBR279W, strain paf1, stronger effect = lower value 1.01 | locus YCL011C, strain gbp2, stronger effect = lower value 1 | locus YCL016C, strain dcc1, stronger effect = lower value 1.01 | locus YCL029C, strain bik1, stronger effect = lower value 0.958 | [2] 1.01 | locus YCL061C, strain MRC1, stronger effect = lower value 1.01 | locus YCL069W, strain vba3, stronger effect = lower value 1.02 | locus YCR088W, strain abp1, stronger effect = lower value 1.02 | locus YDL005C, strain med2, stronger effect = lower value 1.01 | locus YDL035C, strain GPR1, stronger effect = lower value 1.02 | locus YDL040C, strain nat1, stronger effect = lower value 1.01 | locus YDL074C, strain BRE1, stronger effect = lower value 0.977 | locus YDL101C, strain DUN1, stronger effect = lower value 0.989 | locus YDL185W, strain tfp1, stronger effect = lower value 0.953 | locus YDL192W, strain arf1, stronger effect = lower value 0.99 | locus YDR001C, strain nth1, stronger effect = lower value 1.01 | locus YDR069C, strain doa4, stronger effect = lower value 0.975 | locus YDR101C, strain arx1, stronger effect = lower value 0.993 | locus YDR137W, strain rgp1, stronger effect = lower value 0.991 | locus YDR150W, strain NUM1, stronger effect = lower value 1 | locus YDR159W, strain sac3, stronger effect = lower value 0.928 | locus YDR162C, strain NBP2, stronger effect = lower value 0.998 | locus YDR195W, strain ref2 0.995 | locus YDR297W, strain sur2, stronger effect = lower value 0.973 | locus YDR318W, strain mcm21, stronger effect = lower value 0.981 | locus YDR334W, strain swr1, stronger effect = lower value 1.01 | locus YDR335W, strain msn5, stronger effect = lower value 0.985 | [3] 0.994 | locus YDR388W, stronger effect = lower value 0.989 | locus YDR392W, strain spt3, stronger effect = lower value 0.974 | locus YDR502C, strain sam2, stronger effect = lower value 0.998 | locus YEL003W, strain gim4, stronger effect = lower value 1.01 | locus YEL037C, strain rad23, stronger effect = lower value 1.01 | locus YEL061C, strain CIN8 (second series), stronger effect = lower value 1.01 | locus YEL061C, strain CIN8, stronger effect = lower value 0.991 | [4] 1 | locus YER015W, strain faa2, stronger effect = lower value 1.01 | locus YER016W, strain bim1, stronger effect = lower value 1.01 | locus YER110C, stronger effect = lower value 0.961 | locus YER111C, strain swi4, stronger effect = lower value 1.02 | locus YER155C, strain BEM2 (second series), stronger effect = lower value 0.99 | locus YER155C, strain BEM2, stronger effect = lower value 0.994 | locus YER167W, strain BCK2, stronger effect = lower value 0.986 | locus YFR010W, strain ubp6, stronger effect = lower value 1.02 | locus YGL078C, strain dbp3, stronger effect = lower value 0.981 | locus YGL086W, strain mad1, stronger effect = lower value 1.01 | locus YGL167C, strain pmr1, stronger effect = lower value 1 | locus YGL173C, strain kem1, stronger effect = lower value 1.03 | locus YGL227W, strain vid30, stronger effect = lower value 0.997 | locus YGL240W, strain doc1, stronger effect = lower value 1 | locus YGL248W, strain PDE1, stronger effect = lower value 0.979 | locus YGL253W, strain hxk2, stronger effect = lower value 1.01 | locus YGR135W, strain pre9, stronger effect = lower value 0.951 | locus YGR229C, strain SMI1, stronger effect = lower value 0.995 | locus YGR252W, strain gcn5, stronger effect = lower value 0.994 | locus YHR013C, strain ard1, stronger effect = lower value 0.986 | locus YHR027C, strain rpn1, stronger effect = lower value 1.01 | locus YHR030C, strain SLT2, stronger effect = lower value 1 and 1.04 | locus YHR079C, strain IRE1 (second series), stronger effect = lower value 0.974 | locus YHR079C, strain IRE1, stronger effect = lower value 1.03 | locus YHR094C, strain hxt1, stronger effect = lower value 0.985 | locus YHR129C, strain ARP1, stronger effect = lower value 1 | locus YHR142W, strain chs7, stronger effect = lower value 1.03 | locus YHR200W, strain rpn10, stronger effect = lower value 0.983 | locus YIL066C, strain RNR3, stronger effect = lower value 0.995 | locus YIL073C, strain SPO22, stronger effect = lower value 0.924 | locus YIL125W, strain kgd1, stronger effect = lower value 0.992 | locus YIR030C, strain dcg1, stronger effect = lower value 0.96 | locus YJL092W, strain hpr5, stronger effect = lower value 1.02 | locus YJL095W, strain BCK1 (second series), stronger effect = lower value 0.983 | locus YJL095W, strain BCK1, stronger effect = lower value 0.955 and 1.03 | locus YJL115W, strain asf1, stronger effect = lower value 1.01 | locus YJL129C, strain trk1, stronger effect = lower value 1.03 | locus YJL134W, strain LCB3, stronger effect = lower value 1 | locus YJL154C, strain vps35, stronger effect = lower value 1.01 | locus YJL164C, strain tpk1, stronger effect = lower value 1.01 | locus YJL166W, strain qcr8, stronger effect = lower value 1 | locus YJL168C, strain set2, stronger effect = lower value 0.991 | locus YJL187C, strain SWE1 (second series), stronger effect = lower value 0.977 | locus YJL187C, strain SWE1, stronger effect = lower value 0.999 | locus YJR043C, strain POL32, stronger effect = lower value 1.04 | locus YJR066W, strain TOR1, stronger effect = lower value 0.941 | locus YJR075W, strain HOC1, stronger effect = lower value 0.974 | locus YKL009W, strain mrt4, stronger effect = lower value 0.954 | locus YKL068W, stronger effect = lower value 0.983 | locus YKL085W, strain MDH1 (second series), stronger effect = lower value 0.971 | locus YKL085W, strain MDH1, stronger effect = lower value 0.971 | locus YKL160W, strain elf1, stronger effect = lower value 0.988 | locus YKR001C, strain vps1, stronger effect = lower value 0.976 | locus YKR026C, strain gcn3, stronger effect = lower value 1 | locus YKR091W, strain srl3, stronger effect = lower value 1.01 | locus YLL001W, strain dnm1, stronger effect = lower value 1.02 | locus YLL026W, stronger effect = lower value 1 | locus YLL041C, strain sdh2, stronger effect = lower value 0.963 | locus YLR027C, strain aat2, stronger effect = lower value 0.997 | locus YLR039C, strain RIC1, stronger effect = lower value 0.989 | locus YLR058C, strain SHM2, stronger effect = lower value 0.993 | locus YLR102C, strain apc9, stronger effect = lower value 0.976 | locus YLR113W, strain HOG1, stronger effect = lower value 1.07 | locus YLR221C, strain rsa3, stronger effect = lower value 1.01 | locus YLR258W, strain gsy2, stronger effect = lower value 0.985 | locus YLR262C, strain YPT6 (second series), stronger effect = lower value 1.05 | locus YLR262C, strain YPT6, stronger effect = lower value 0.939 | locus YLR268W, strain sec22, stronger effect = lower value 0.983 | locus YLR320W, strain mms22, stronger effect = lower value 0.984 | locus YLR330W, strain CHS5, stronger effect = lower value 0.995 | locus YLR342W, strain FKS1 (second series), stronger effect = lower value 1.07 | locus YLR342W, strain FKS1, stronger effect = lower value 1.02 | locus YLR357W, strain rsc2, stronger effect = lower value 1.02 | locus YLR370C, strain arc18, stronger effect = lower value 0.967 | locus YLR371W, strain rom2, stronger effect = lower value 0.97 | locus YLR384C, strain iki3, stronger effect = lower value 0.996 | locus YLR418C, strain cdc73, stronger effect = lower value 0.98 | locus YML016C, strain PPZ1, stronger effect = lower value 1 | locus YML032C, strain rad52, stronger effect = lower value 0.997 | locus YML120C, strain ndi1, stronger effect = lower value 0.995 | locus YML124C, strain tub3, stronger effect = lower value 0.985 | locus YMR058W, strain fet3, stronger effect = lower value 1.03 | locus YMR078C, strain ctf18, stronger effect = lower value 0.963 | locus YMR125W, strain sto1, stronger effect = lower value 1 | locus YMR129W, stronger effect = lower value 0.982 | locus YMR205C, strain PFK2, stronger effect = lower value 0.992 | locus YMR223W, strain ubp8, stronger effect = lower value 0.966 | locus YMR231W, strain pep5, stronger effect = lower value 1.01 | [5] 0.991 | [6] 1.04 and 0.992 | locus YNL067W, strain RPL9B, stronger effect = lower value 0.967 | locus YNL071W, strain lat1, stronger effect = lower value 1.01 | [7] 0.992 | locus YNL183C, strain NPR1, stronger effect = lower value 1 | [8] 0.982 | locus YNL209W, strain ssb2, stronger effect = lower value 1.02 | [9] 1 | locus YNL233W, strain BNI4, stronger effect = lower value 0.986 | locus YNL248C, strain rpa49, stronger effect = lower value 1.04 | locus YNL250W, strain rad50, stronger effect = lower value 0.984 | locus YNL271C, strain bni1, stronger effect = lower value 0.987 | locus YNL298W, strain CLA4, stronger effect = lower value 0.989 | locus YNL307C, strain MCK1, stronger effect = lower value 0.983 | locus YNL322C, strain KRE1 (second series), stronger effect = lower value 1.01 | locus YNL322C, strain KRE1, stronger effect = lower value 0.994 | locus YNR049C, strain mso1, stronger effect = lower value 0.962 | locus YNR052C, strain pop2, stronger effect = lower value 0.977 | locus YOL012C, strain htz1 0.665 | locus YOL147C, strain pex11, stronger effect = lower value 0.984 | locus YOR001W, strain rrp6, stronger effect = lower value 1.03 | locus YOR061W, strain CKA2, stronger effect = lower value 0.996 | locus YOR069W, strain VPS5, stronger effect = lower value 0.999 | locus YOR070C, strain gyp1, stronger effect = lower value 1 | locus YOR080W, strain dia2, stronger effect = lower value 1.01 | [10] 0.984 | locus YOR083W, strain WHI5, stronger effect = lower value 0.973 | locus YOR106W, strain vam3, stronger effect = lower value 1.02 | locus YOR136W, strain idh2, stronger effect = lower value 0.983 | locus YOR144C, strain elg1, stronger effect = lower value 0.993 | locus YOR184W, strain ser1, stronger effect = lower value 0.959 | locus YOR231W, strain MKK1, stronger effect = lower value 1.07 | locus YOR265W, strain rbl2, stronger effect = lower value 0.999 | locus YOR270C, strain vph1, stronger effect = lower value 1.07 | locus YOR290C, strain snf2, stronger effect = lower value 1.01 | locus YOR316C, strain cot1, stronger effect = lower value 0.975 | locus YPL051W, strain arl3, stronger effect = lower value 1 | [11] 0.992 and 1.03 | locus YPL078C, strain atp4, stronger effect = lower value 1 | locus YPL106C, strain sse1, stronger effect = lower value 0.98 | locus YPL240C, strain hsp82, stronger effect = lower value 0.977 | locus YPL241C, strain CIN2, stronger effect = lower value 0.999 | locus YPL256C, strain CLN2, stronger effect = lower value 1.03 | locus YPR119W, strain clb2, stronger effect = lower value 0.98 | locus YPR141C, strain kar3, stronger effect = lower value 0.971 | locus YPR163C, strain tif3, stronger effect = lower value 0.977 | locus YPR167C, strain met16, stronger effect = lower value 0.98 | strain wtn01, stronger effect = lower value 0.996

Reference: PubChem BioAssay AID1159580 (chemical genetic matrix, 2015)
